Reference: paper PMC13083723 (Patterns, 2026)
The whole screen tested about 5,400 compounds, of which about 190 (3.5%) showed an effect of 50% or more. The list comes from a sample in which strong results are over-represented; it also holds similar structures and randomly drawn compounds. Non-standard residues stand in square brackets, D forms with d. Residues, ends and D or L forms follow the SMILES beside them.

tested on: Vero-E6; test: primary screen, phospholipidosis by LipidTOX staining; higher = more effect of the substance; conditions: 10 µM
In short: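 Single-concentration screen at 10 μM, with DMSO 0.1 v/v % and amiodarone 10 μM as controls. Read-out is LipidTOX Red phospholipid staining, which tolerates aldehyde fixation, in Vero-E6 cells.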

Structure (SMILES) | result_ITMP
O=C([O-])[C@H](O)[C@@H](O)[C@H](O)[C@H](O)CO | -4.67%
COc1ccc(C[C@@H](C)[C@@H](C)Cc2ccc(OC)c(OC)c2)cc1OC | 6.63%
CN/C(=N\C#N)NCCSCc1csc(N=C(N)N)n1 | 2.7%
O=C(NOCCO)c1cc(CN2OCCCC2=O)c(F)c(F)c1Nc1ccc(I)cc1F | -1.3%
CC1(C)[C@@H]2C[C@H]1[C@@](C)(O)[C@@H](O)C2 | -2.34%
Cc1cc(Nc2ncnc3ccc(-c4ccc(CNCCS(C)(=O)=O)o4)cc23)ccc1Oc1ccn2ncnc2c1 | 48.5%
OC[C@H]1O[C@@](CO)(O[C@H]2O[C@H](CO)[C@@H](O)[C@H](O)[C@H]2O)[C@@H](O)[C@@H]1O | -5.71%
O=C([O-])CN1CCN(CC(=O)[O-])CCN(C(CO)C(O)CO)CCN(CC(=O)[O-])CC1.[Gd+3] (centres unmarked) | -1.16%
O[C@@H]1[C@H](O)[C@@H](CCl)O[C@H]1n1cnc2c(NC3CC4CCC3C4)ncnc21 (mixture of isomers) | -1.27%
Cc1cc(-c2ccccc2)nnc1NCCN1CCOCC1 | -1.84%
CC[C@H]1[C@@H](O)C2C3CC[C@H]([C@H](C)CCC(=O)O)[C@@]3(C)CCC2[C@@]2(C)CC[C@@H](O)C[C@@H]12 (some centres unmarked) | -3.95%
CC1(C)S[C@@H]2C(N3C(=O)[C@@H](c4ccccc4)NC3(C)C)C(=O)N2[C@H]1C(=O)[O-] (some centres unmarked) | -1.52%
Cn1ncc(Cl)c1-c1cc(C(=O)N[C@H](CN)Cc2cccc(F)c2)sc1Cl | 69.5%
C[C@H](NC(=O)[C@@H](Cc1c[nH]c2ccccc12)NC(=O)[C@@H](N)Cc1cnc[nH]1)C(=O)N[C@@H](Cc1c[nH]c2ccccc12)C(=O)N[C@H](Cc1ccccc1)C(=O)N[C@@H](CCCCN)C(N)=O (H-H[dW]AW[dF]K-NH2) | -2.53%
N[C@@H](CSS(=O)(=O)[O-])C(=O)O | -1.62%
c1ccc2nc(N3CCNCC3)ccc2c1 | 9.23%
CCCC(CCC)C(=O)NCC(N)=O | -5.65%
CN1[C@@H](CC(=O)c2ccccc2)CCC[C@H]1C[C@H](O)c1ccccc1 | 13.8%
CC1(C)C[C@@H]1C(=O)N/C(=C\CCCCSC[C@H](N)C(=O)[O-])C(=O)O | -1.62%
CN1c2c(nc(N)[nH]c2=O)NC[C@@H]1CNc1ccc(C(=O)N[C@@H](CCC(=O)[O-])C(=O)[O-])cc1 | -7.73%

Structure (SMILES) | result_ITMP
Cc1cc2c(cc1CC(=O)c1sccc1S(=O)(=O)[N-]c1onc(C)c1Cl)OCO2 | -1.86%
COCCCOc1ccnc(CS(=O)c2nc3ccccc3[n-]2)c1C (centres unmarked) | -0.77%
C(=C\c1ccccc1)/CN1CCN(CCOC(c2ccccc2)c2ccccc2)CC1 | 7.08%
COc1ccc2c(c1)c(C1=C(c3c[nH]c4ccccc34)C(=O)NC1=O)cn2CCCN(C)C | 120%
COc1ccc(NC(=O)c2ccc(-c3ccc(-c4noc(C)n4)cc3C)cc2)cc1OCCN(C)C | 81.5%
Cn1nc(C(C)(C)C)cc1C(=O)N[C@@H](Cc1cccc(Cl)c1)C(=O)NCC#N | -8.49%
C=CC(=O)Nc1cc2c(Nc3ccc(F)c(Cl)c3)ncnc2cc1C#CC(C)(C)N1CCN(C)CC1 | 36.6%
O=S(=O)([O-])c1ccc(O)cc1 | -0.61%
CC(=O)N[C@@H]1C[C@H](O)[C@@H](CO)O[C@H]1O[C@H]1[C@H](O)[C@@H](O)[C@H](O)O[C@@H]1C(=O)[O-] | -0.41%
Cc1ccc2c(c1)c1c3n2CCNC3CCC1 (centres unmarked) | 51.5%
COc1cccc(Nc2ncnn3ccc(CN4CC[C@@H](N)[C@H](O)C4)c23)c1 | 59%
Cc1ccc(C(=O)Nc2ccc(CN3CCN(C)CC3)c(C(F)(F)F)c2)cc1C#Cc1cnc2cccnn12 | 11.4%
CCCCN(CCCC)CCCOC(=O)c1ccc(N)cc1 | 4.87%
O=C([O-])C1[O][Sb]2[O]C(=O)C([O]2)C(C(=O)[O-])[O][Sb]2[O]C(=O)C1[O]2 (centres unmarked) | -8.7%
CN1CCCC(n2nc(Cc3ccc(Cl)cc3)c3ccccc3c2=O)CC1 (centres unmarked) | 57.2%
O=C(NC1CCN(CCCCC2(C(=O)NCC(F)(F)F)c3ccccc3-c3ccccc32)CC1)c1ccccc1-c1ccc(C(F)(F)F)cc1 | 62.5%
C#CC[C@H](c1nc2cc(Cl)ccc2c(=O)n1Nc1ccccc1)N(CCCN)C(=O)c1cccc(Cl)c1F | 68.4%
COc1cc(N2CCC(N)CC2)ccc1Nc1ncc(Cl)c(-c2c[nH]c3ccccc23)n1 | 15.8%
C[C@H](NC(=O)CCc1nc2ccccc2c(=O)[nH]1)c1ccccc1 [R4A_0003503_001 / SPE_K24283677] | -1.61%
CCCN(CCC)C(=O)C(CCC(=O)[O-])NC(=O)c1ccccc1 (centres unmarked) | -3.27%

Structure (SMILES) | result_ITMP
CNC(=O)c1ccccc1Nc1nc(Nc2ccc(N3CCOCC3)cc2OC)ncc1Cl | 3.78%
CN1C2CC(O)[C@H]1C[C@@H](OC(=O)[C@H](CO)c1ccccc1)C2 (mixture of isomers) | -3.11%
O=c1ccc2[nH]cc(C3=CCNCC3)c2[nH]1 | -1.73%
CC(CN(C)C)CN1c2ccccc2Sc2ccccc21 (centres unmarked) [R4A_0005516_001 / SPE_M58473998] | 17.1%
CN1C2C[C@H](OC(=O)[C@H](CO)c3ccccc3)C[C@H]1[C@H]1OC21 (some centres unmarked) | -1.02%
CCOc1cc(C(=O)N2CCC(N3CCN(C)CC3)CC2)ccc1Nc1ncc2c(n1)N(C1CCCC1)c1ccccc1C(=O)N2C | 14.1%
CCN(CC)C(=S)[S-] | -6.15%
Cc1cc(S(=O)(=O)[O-])c2c(C)ccc(C(C)C)cc1-2 | -3.22%
CC(CN(C)C)CN1c2ccccc2Sc2ccccc21 (centres unmarked) [R4A_0005516_001 / SPE_A49225603] | 81.1%
OCCN1CCN(CCCN2c3ccccc3C=Cc3ccccc32)CC1 | 50.3%
Clc1ccc2c(N3CCN(CCCN4CCN(c5ccnc6cc(Cl)ccc56)CC4)CC3)ccnc2c1 | 6.97%
CCS(=O)c1nc(-c2cccc(OCc3ccccc3)c2)cc(C(F)(F)F)n1 (centres unmarked) | -1.04%
Cc1c(-c2ccc(-c3ccccc3F)cc2)nc2ccc(F)cc2c1C(=O)[O-] | 5.08%
CN(C)CCCO[C@@H]1[C@H]2OC(C)(C)O[C@H]2O[C@@H]1[C@H](O)CO | -8.5%
Cc1ncc(NC(=O)c2ccc(CN3CCN(C)CC3)c(C(F)(F)F)c2)cc1Nc1nccc(-c2cccnc2)n1 | 9.33%
CC(=O)O[C@H]1CC[C@@]2(C)C(=CCC3C2CC[C@]2(C)C(=O)CCC32)C1 (some centres unmarked) | 0.97%
C1Cc2[nH]nc(-c3nnn[nH]3)c2C1 | -1.64%
N[C@@]1(C(=O)O)CC[C@H](C(=O)O)C1.N[C@]1(C(=O)O)CC[C@@H](C(=O)O)C1 | -0.35%
CNCCC(Oc1ccccc1OC)c1ccccc1 (centres unmarked) | 13%
